Results: PubChem BioAssay AID1159580 (chemical genetic matrix, 2015)
“And” between values parts separate entries of the source, which are not always exact repeats. Equal values may be shown once. Screen size: about 5,500 compounds; about 2,000 (36%) were called active. Inconclusive results (about 18%) are left out. Cut-off read from the data, not from the text of the source: active = normalized growth mostly below about 0.91 (no sharp cut-off); inconclusive = no clear call, values can overlap the other calls; inactive = mostly above about 0.92. The list shows a part of the results.

Assay: chemical genetic growth profiling, strain panel (AID 1159580);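 note: tested at 20 µM; growth read once vehicle control cultures reached saturation at 30 °C; 1 = growth at the plate median or of vehicle wells; lower values mean less growth of the strain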
Details: S. cerevisiae deletion strains, growth OD

Measured: normalized growth

CCOC(=O)[C@H](CCc1ccccc1)N[C@@H](C)C(=O)N1[C@H](C(=O)O)C[C@@H]2CCC[C@@H]21
inactive: locus YAL013W, strain DEP1, hits give low values 1.01 | locus YAL021C, strain ccr4, hits give low values 1.01 | locus YAL026C, strain drs2, hits give low values 0.985 | locus YAL030W, strain snc1, hits give low values 0.995 | locus YBL061C, strain skt5, hits give low values 0.984 | locus YBR009C, strain hhf1, hits give low values 0.995 | locus YBR021W, strain FUR4, hits give low values 1 | locus YBR023C, strain chs3, hits give low values 0.983 | locus YBR171W, strain sec66, hits give low values 0.971 | locus YBR229C, strain ROT2, hits give low values 1.01 | locus YBR231C, strain swc5, hits give low values 0.982 | locus YBR279W, strain paf1, hits give low values 0.979 | locus YCL011C, strain gbp2, hits give low values 0.981 | locus YCL016C, strain dcc1, hits give low values 0.985 | locus YCL029C, strain bik1, hits give low values 1.01 | locus YCL061C, strain MRC1, hits give low values 0.982 | locus YCL069W, strain vba3, hits give low values 0.977 | locus YCR088W, strain abp1, hits give low values 0.978 | locus YDL005C, strain med2, hits give low values 0.981 | locus YDL035C, strain GPR1, hits give low values 1.01 | locus YDL040C, strain nat1, hits give low values 0.981 | locus YDL074C, strain BRE1, hits give low values 1.02 | locus YDL101C, strain DUN1, hits give low values 1.01 | locus YDL134C, strain PPH21, hits give low values 1.01 | locus YDL185W, strain tfp1, hits give low values 0.998 | locus YDL192W, strain arf1, hits give low values 1.02 | locus YDR001C, strain nth1, hits give low values 0.978 | locus YDR069C, strain doa4, hits give low values 1.01 | locus YDR101C, strain arx1, hits give low values 1.01 | locus YDR137W, strain rgp1, hits give low values 0.946 | locus YDR150W, strain NUM1, hits give low values 1.01 | locus YDR159W, strain sac3, hits give low values 0.987 | locus YDR162C, strain NBP2, hits give low values 1.03 | locus YDR195W, strain ref2 0.97 | locus YDR297W, strain sur2, hits give low values 0.981 | locus YDR318W, strain mcm21, hits give low values 1.02 | locus YDR334W, strain swr1, hits give low values 0.978 | locus YDR335W, strain msn5, hits give low values 0.985 | locus YDR388W, hits give low values 1.01 | locus YDR392W, strain spt3, hits give low values 0.974 | locus YDR502C, strain sam2, hits give low values 1.01 | locus YEL003W, strain gim4, hits give low values 0.981 | locus YEL037C, strain rad23, hits give low values 0.982 | locus YEL061C, strain CIN8 (second series), hits give low values 0.98 | locus YEL061C, strain CIN8, hits give low values 1.01 | locus YER015W, strain faa2, hits give low values 0.989 | locus YER016W, strain bim1, hits give low values 0.993 | locus YER110C, hits give low values 1.01 | locus YER111C, strain swi4, hits give low values 0.976 | locus YER155C, strain BEM2 (second series), hits give low values 0.972 | locus YER155C, strain BEM2, hits give low values 1 | locus YER167W, strain BCK2, hits give low values 1.01 | locus YFR010W, strain ubp6, hits give low values 0.989 | locus YGL078C, strain dbp3, hits give low values 1.01 | locus YGL086W, strain mad1, hits give low values 1.02 | locus YGL167C, strain pmr1, hits give low values 0.979 | locus YGL173C, strain kem1, hits give low values 0.969 | locus YGL227W, strain vid30, hits give low values 0.979 | locus YGL240W, strain doc1, hits give low values 1 | locus YGL248W, strain PDE1, hits give low values 1.01 | locus YGL253W, strain hxk2, hits give low values 0.996 | locus YGR078C, strain PAC10, hits give low values 1.01 | locus YGR135W, strain pre9, hits give low values 1.02 | locus YGR229C, strain SMI1, hits give low values 1.01 | locus YGR252W, strain gcn5, hits give low values 1.03 | locus YHR013C, strain ard1, hits give low values 0.956 | locus YHR027C, strain rpn1, hits give low values 0.979 | locus YHR030C, strain SLT2, hits give low values 1 and 1.01 | locus YHR079C, strain IRE1 (second series), hits give low values 1.01 | locus YHR079C, strain IRE1, hits give low values 1 | locus YHR094C, strain hxt1, hits give low values 1.02 | locus YHR129C, strain ARP1, hits give low values 1.01 | locus YHR142W, strain chs7, hits give low values 0.971 | locus YHR200W, strain rpn10, hits give low values 1.02 | locus YIL066C, strain RNR3, hits give low values 1.01 | locus YIL073C, strain SPO22, hits give low values 1.07 | locus YIL125W, strain kgd1, hits give low values 1.03 | locus YIR030C, strain dcg1, hits give low values 1.02 | locus YJL092W, strain hpr5, hits give low values 0.981 | locus YJL095W, strain BCK1 (second series), hits give low values 0.985 | locus YJL095W, strain BCK1, hits give low values 1 and 0.991 | locus YJL115W, strain asf1, hits give low values 0.986 | locus YJL129C, strain trk1, hits give low values 0.987 | locus YJL134W, strain LCB3, hits give low values 1.01 | locus YJL154C, strain vps35, hits give low values 0.978 | locus YJL164C, strain tpk1, hits give low values 0.995 | locus YJL166W, strain qcr8, hits give low values 0.99 | locus YJL168C, strain set2, hits give low values 1.02 | locus YJL187C, strain SWE1 (second series), hits give low values 1.01 | locus YJL187C, strain SWE1, hits give low values 0.985 | locus YJR043C, strain POL32, hits give low values 1.01 | locus YJR066W, strain TOR1, hits give low values 0.955
